According to PubChem BioAssay AID1578 (Sanford-Burnham Center for Chemical Genomics, 2009):
Screen size: about 290,000 compounds; about 3,000 (1%) were called active. Rule as the data show it: active = inhibition mostly above about 36% (no sharp cut-off); inactive = mostly below about 34%. The full list was thinned out, with actives kept by preference.

Experiment: inhibition of NOD1-driven NF-kB reporter – cell-based, luminescence, uHTS, primary screen (AID 1578);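 also: HEK-293T reporter cells stimulated with the NOD1 agonist gamma-tri-DAP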
Settings: NOD1-driven NF-kB luciferase reporter cells, at 4 µM, stronger effect = higher value

SMILES | inhibition
Cc1ccc(O)c(Nc2ncnc3ccc([N+](=O)[O-])cc23)c1 | 28.1% (inactive)
Cc1oc(-c2cc(F)ccc2F)nc1CN1CCN(c2cnccn2)CC1 | -26% (inactive)
COc1ccc(Oc2nccc(OC)c2C#N)cc1 | -18.4% (inactive)
Cc1cc(Oc2ccccc2)nc(-c2ccccc2O)n1 | -12.6% (inactive)
Cn1c(N2CCCC2)nc2c1c(=O)n(Cc1ccc(Cl)cc1)c(=O)n2C | -9.4% (inactive)
Cc1nc2ccccn2c1-c1ccnc(SCc2ccc(Cl)cc2)n1 | 37.7% (active)
COc1ccc(NC(=O)C(NC(=O)c2ccc(C)cc2)c2ccccc2)cc1 (stereo not drawn) | 62.7% (active)
Cc1ccc(NC(=S)NNc2ncc(C(F)(F)F)cc2Cl)cc1 | 36.4% (inactive)
Cc1ccccc1C1C(=O)c2ccccc2C1=O | -39.1% (inactive)
Cc1ccccc1C(=O)Nc1cc(-c2cc(C(C)(C)C)oc2C)nn1C | -3.8% (inactive)
c1ccc(NC2=NCCN2CC2CCCC2)cc1 | -17.2% (inactive)
Cc1cccc(Cn2nnc3c2C(=O)c2ccccc2C3=O)c1 | 68.5% (active)
O=C(COn1nnc2ccc(C(F)(F)F)cc21)Nc1c(Cl)cccc1Cl | -17.9% (inactive)
Cc1ccc(C(=O)NS(=O)(=O)c2ccc(N=NN(C)C)cc2)cc1 | 46.6% (active)
O=C(O)c1cccc(Nc2c3ccccc3nc3ccccc23)c1 | -9% (inactive)
O=C(NCCc1csc(-c2ccccc2)n1)c1ccccc1F | 28.3% (active)
O=[N+]([O-])c1cccc(CN2CCCCCC2)c1 | 82.1% (active)
O=C(Nc1nc2ccc(F)cc2s1)c1ccccn1 | 107% (active)
Cc1nn(Cc2ccc(F)cc2)c2sc(C(=O)Nc3ccc(N4CCOCC4)cc3N3CCOCC3)cc12 | -10.3% (inactive)
CC(=O)NC1CC2CCC(C1)N2Cc1ccc(C)cc1 (stereo not drawn) | -106% (inactive)
O=C(c1ccccc1)c1cncc(Br)c1 | -4.9% (inactive)
COc1ccc(Cn2c(/C=C/c3ccccc3)nc3ccccc32)cc1 | -65.7% (inactive)
O=C(N/N=C/c1coc2ccc(Cl)cc2c1=O)c1cc(O)cc(O)c1 | 31.6% (inactive)
Cc1sc2ncnc(NCC3COc4ccccc4O3)c2c1C (stereo not drawn) | 44.6% (inactive)
C=CCc1cc(S(=O)(=O)c2ccc(O)c(CC=C)c2)ccc1O | 47.4% (active)

SMILES | inhibition
Cc1ccccc1Oc1ncnc(N)c1[N+](=O)[O-] | 4.6% (inactive)
O=C(NC(=S)Nc1ccc2[nH]c(=O)[nH]c2c1)c1cc(Br)ccc1Cl | 47.4% (active)
O=CNCc1nc2ccccc2n1CCCc1ccccc1 | -1.8% (inactive)
COc1cccc(/C=N/c2oc(-c3ccccc3)cc2C#N)c1O | -11% (inactive)
COCCn1nnnc1CN(Cc1cc2cc(OC)c(OC)cc2[nH]c1=O)C1CCCC1 | -13.9% (inactive)
Cc1ccc(S(=O)(=O)N2c3ccccc3OCC2c2ccccc2)cc1 (stereo not drawn) | -19.1% (inactive)
COc1cc(-c2noc(C)c2-c2ccc(N(C)C)nc2)cc(OC)c1OC | 62% (active)
CC1C(=O)N(Cc2ccc(F)cc2)c2ccccc2N1C(=O)c1c(F)cccc1F (stereo not drawn) | 43.5% (active)
C=CCn1c(C)cc(C2=NNC(=NC(C)(C)C)SC2)c1C | 65% (inactive)
O=C1c2ccccc2C(=O)C12OC2c1cccc2ccccc12 (stereo not drawn) | -22.4% (inactive)
CC(C)C1Nc2ccc(C(=O)NC3CCCCC3)cc2NC1=O (stereo not drawn) | -43.7% (inactive)
CCOC(=O)NC(=O)/C(C#N)=N\Nc1cccc(OC)c1 | -43% (inactive)
COc1cc(O)cc2cc3c(c(O)c12)C(=O)CC(C)(O)O3 (stereo not drawn) | 51.8% (active)
CN1CCN(c2ncnc3sc(-c4ccccc4)cc23)CC1 | 32% (inactive)
CCn1c(SCC(=O)Nc2nc(-c3ccc(C)cc3)cs2)nnc1-c1ccccc1 | 31% (inactive)
CC(C)CNC(=O)COC(=O)c1cc(Cl)cc(Cl)c1N | -25.7% (inactive)
C=CCn1c(=O)c2ccccc2n2c(SC(C)C(N)=O)nnc12 (stereo not drawn) | -5.9% (inactive)
Cc1ccc(CC(=O)Nc2ncc([N+](=O)[O-])s2)cc1 | -37.4% (inactive)
Cc1c(C)c2c(OCC(=O)N3CCC(C(=O)NCC(C)C)CC3)cc3c(c2oc1=O)CCC(C)(C)O3 | -19.1% (inactive)
O=S(=O)(Nc1ccc(N=Nc2ccc(O)c3ccccc23)cc1)c1ccccc1 | 13% (inactive)
COc1ccc(OC)c(C(=O)NC(CC(N)=O)c2ccc(NCCOc3ccccc3)c([N+](=O)[O-])c2)c1 (stereo not drawn) | -4% (inactive)
N#C/C(=C(/O)COC(=O)CCc1ccc(S(=O)(=O)N2CCOCC2)cc1)c1nc2ccccc2[nH]1 | 93.4% (active)
CN(CC(=O)Nc1ccc(Cl)c(C(F)(F)F)c1)C(=O)CC1Sc2ccccc2NC1=O (stereo not drawn) | -18.8% (inactive)
O=C(N/N=C/c1cccs1)c1cc(-c2ccncc2)nc2ccccc12 | 4.8% (inactive)
Cc1nnc(NC(=O)C2CCCN(S(=O)(=O)Cc3ccccc3)C2)s1 (stereo not drawn) | -8.7% (inactive)

SMILES | inhibition
O=C(NNC1=Nc2ccccc2SC1)c1ccc(F)cc1 | 18.7% (inactive)
CCn1c(=O)c(C(=O)Nc2ccccc2S(N)(=O)=O)c(O)c2ccccc21 | -15.7% (inactive)
O=C(Cc1ccccc1)Nc1cc2c(cc1Cl)OCCCO2 | -59.9% (inactive)
CN1C(=O)/C(=C/c2ccc(C(F)(F)F)cc2)Sc2ccc(C(=O)N3CCN(c4ccccn4)CC3)cc21 | 17.8% (inactive)
NNC(=O)CCN1CCN(C(c2ccccc2)c2ccccc2)CC1 | -18.4% (inactive)
CCCCNS(=O)(=O)c1ccc2nc(SCC(=O)Nc3ccccc3)[nH]c2c1 | -15.3% (inactive)
O=C(O)c1ccc(Nc2ncnc3scc(-c4ccccc4)c23)cc1 | -63% (inactive)
OC(COC(c1ccc(F)cc1)c1ccc(F)cc1)CN1CCCC1 (stereo not drawn) | 40.5% (active)
COc1cc2c(cc1OC)C(c1cc(Br)ccc1F)N(C(=O)CCl)CC2 (stereo not drawn) | 37.2% (active)
CCOc1ccc(NC(=O)CC(NCc2ccccn2)C(=O)O)cc1 (stereo not drawn) | -2.9% (inactive)
Cc1c(/C=N/NC(=O)c2ccc(O)cc2)c2ccccn2c1C(=O)c1ccc(F)cc1 | 17.9% (inactive)
C(=N\Nc1ccc2ccccc2n1)/c1ccc2c(c1)OCCO2 | 71.8% (active)
Cc1ccc(S(=O)(=O)Nc2nc3ccccc3nc2NCC2CCCO2)c(C)c1 (stereo not drawn) | -1.8% (inactive)
Cc1onc(-c2c(F)cccc2Cl)c1C(=O)NC(=S)NC1CCS(=O)(=O)C1 (stereo not drawn) | -19.3% (inactive)
C=CCn1c(=O)c2ccc(C(=O)NCc3ccccc3)cc2n(Cc2cccc(Cl)c2)c1=O | 61.7% (inactive)
CCN1CCN(CCOCCOc2ccccc2)CC1 | 75.5% (active)
COCCC(=O)N1CCC(Oc2ccc(C(=O)N3C[C@@H](C)O[C@@H](C)C3)cc2)CC1 | -23.9% (inactive)
O=C1CSc2ccc(C(=O)N3CCN(c4ccccn4)CC3)cc2N1 | 0.1% (inactive)
Cc1c(CCOC(=O)c2cc([N+](=O)[O-])cc([N+](=O)[O-])c2)sc[n+]1CC(=O)c1ccccc1 | -27.6% (inactive)
O=C1[C@H]2[C@@H](c3ccc(F)cc3)N3C(=O)N(c4cccc(Br)c4)C(=O)[C@@]3(Cc3ccc(Cl)cc3)[C@H]2C(=O)N1C1CCCCC1 | -14.3% (inactive)
CCOC(=O)CN(c1ccccc1C)S(=O)(=O)c1ccc(Cl)cc1 | 21.3% (inactive)
COc1ccc(CC(=O)Nc2ncc([N+](=O)[O-])s2)cc1OC | -65% (inactive)
CCN(CC)C1CCN(C(=O)CCn2nnnc2CN2CCOCC2)C1 (stereo not drawn) | -54.3% (inactive)
